Read-out in experiment [1]: Cytochrome P450 2C9 (Homo sapiens) (UniProt P11712)
Put plainly: CLD_CYP2C9_48hr: CellzDirect (CLD) Gene Expression Assay for xenobiotic metabolism (CYP2C9) at 48 hours (AID 2283701; active means hit-call score of the fitted dose curve at least 0.9, where 1 is the maximum; inactive means score below 0.9). The method in brief: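 mRNA level measured by quantitative nuclease protection (S1 digestion, chemiluminescent detection) in lysates of human primary hepatocytes exposed 48 h with daily re-dosing. Induction fitted positively versus 0.2% DMSO; morphology-based cytotoxicity flagged yes/no.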

Experiment [2] in a line: CLD_ACTIN_48hr: CellzDirect (CLD) Gene Expression Assay for Baseline Control (Actin) at 48 hours (AID 2283702). The method in brief:
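Background-control actin mRNA read by qNPA chemiluminescence at 48 h. Human hepatocyte cultures from two donors received fresh multi-concentration chemical doses daily for two days; 0.2% DMSO served as vehicle baseline.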

Read-out in experiment [3]: Broad substrate specificity ATP-binding cassette transporter ABCG2 (Homo sapiens) (UniProt Q9UNQ0)
Nature of the experiment: CLD_ABCG2_48hr: CellzDirect (CLD) Gene Expression Assay for ABC Transporter (ABCG2) at 48 hours (AID 2283704). In outline:
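ABCG2 transcript measured at 48 h by quantitative nuclease protection (chemiluminescent) and fitted for increase relative to 0.2% DMSO. Hepatocyte cultures from separate donors got fresh compound daily over two days; morphology annotated cytotoxicity.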

Read-out in experiment [4]: xenobiotic metabolism (CYP1A1), CYP1A1 (gene 1543)
Nature of the experiment: CLD_CYP1A1_48hr: CellzDirect (CLD) Gene Expression Assay for xenobiotic metabolism (CYP1A1) at 48 hours (AID 2283705). In outline: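 CYP1A1 transcript measured by quantitative nuclease protection (chemiluminescent) 48 h after two daily treatments of human hepatocyte cultures, versus 0.2% DMSO. Morphology-based cytotoxicity flags accompany data; two donor preparations used.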

Read-out in experiment [5]: alkyl and aryl transferase (GSTA2), GSTA2 (gene 2939)
Put plainly: CLD_GSTA2_48hr: CellzDirect (CLD) Gene Expression Assay for alkyl and aryl transferase (GSTA2) at 48 hours (AID 2283708).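 Further: active means mRNA induction above DMSO vehicle baseline.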 In outline:
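GSTA2 mRNA quantified by qNPA chemiluminescence in human primary hepatocyte lysates after 48 h of daily fresh chemical dosing. Increases fitted against 0.2% DMSO vehicle baseline; cytotoxicity from morphology annotated yes/no.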

Results filed as inconclusive are left out. Active and inactive are the calls of the source. How the source made its calls, unless noted: active means hit-call score of the fitted dose curve at least 0.9, where 1 is the maximum; inconclusive means response in the unintended direction; inactive means score below 0.9.

Sequence of Broad substrate specificity ATP-binding cassette transporter ABCG2 (Homo sapiens) (Q9UNQ0 whole entry, looked up): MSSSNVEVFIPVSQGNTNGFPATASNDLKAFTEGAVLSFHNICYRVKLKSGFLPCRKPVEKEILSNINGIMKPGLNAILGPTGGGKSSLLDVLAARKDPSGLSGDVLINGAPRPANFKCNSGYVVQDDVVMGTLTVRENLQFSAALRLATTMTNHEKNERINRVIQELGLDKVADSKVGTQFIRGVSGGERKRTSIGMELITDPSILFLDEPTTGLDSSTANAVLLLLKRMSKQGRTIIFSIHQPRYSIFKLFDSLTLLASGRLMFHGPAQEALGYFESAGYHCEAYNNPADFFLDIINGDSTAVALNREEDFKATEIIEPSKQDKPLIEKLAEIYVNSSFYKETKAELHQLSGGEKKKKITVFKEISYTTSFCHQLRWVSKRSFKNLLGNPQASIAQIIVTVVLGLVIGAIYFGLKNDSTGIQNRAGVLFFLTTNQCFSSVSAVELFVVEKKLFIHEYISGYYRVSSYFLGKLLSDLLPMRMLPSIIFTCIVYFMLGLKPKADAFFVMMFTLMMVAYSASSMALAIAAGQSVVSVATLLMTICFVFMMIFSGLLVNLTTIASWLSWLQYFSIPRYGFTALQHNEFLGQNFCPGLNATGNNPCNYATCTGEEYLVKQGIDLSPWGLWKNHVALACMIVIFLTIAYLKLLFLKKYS

Take `COP(=O)(OC)SCn1c(=O)oc2cc(Cl)cnc21`: the result in experiment [1], in experiment [2], in experiment [3], in experiment [4] and in experiment [5] was inactive.

With `CCOP(=O)(NC(C)C)Oc1ccc(SC)c(C)c1` (configuration not stated), the call in experiment [1] was inactive.

For `CCC(=NOC/C=C/Cl)C1=C(O)CC(C2CCOCC2)CC1=O` (configuration not stated), the outcome in experiment [1] was inactive.

Source of the values: PubChem BioAssay (EPA / NIEHS).
